Measurements as given in PubChem BioAssay AID1159580 (chemical genetic matrix, 2015).
“And” between values parts separate entries of the source, which are not always exact repeats. Equal values may be shown once. Screen size: about 5,500 compounds; about 2,000 (36%) were called active. Inconclusive results (about 18%) are left out. Rule as the data show it: active = normalized growth mostly below about 0.91 (no sharp cut-off); inconclusive = no clear call, values can overlap the other calls; inactive = mostly above about 0.92. This is one part of the list.

Test: chemical genetic growth profiling, strain panel (AID 1159580);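 also: tested at 20 µM; growth read once vehicle control cultures reached saturation at 30 °C; 1 = growth at the plate median or of vehicle wells; lower values mean less growth of the strain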
Conditions: growth OD

Measured: normalized growth

CN(C)CCCN1c2ccccc2Sc2ccc(C(F)(F)F)cc21
active: S. cerevisiae deletion strains, locus YOR106W, strain vam3, hits give low values 0.561 | S. cerevisiae deletion strains, locus YOR270C, strain vph1, hits give low values 0.737
inactive: S. cerevisiae deletion strains, locus YNL153C, strain GIM3, hits give low values 1.01 | S. cerevisiae deletion strains, locus YNL175C, strain NOP13, hits give low values 1.01 | S. cerevisiae deletion strains, locus YNL183C, strain NPR1, hits give low values 0.962 | S. cerevisiae deletion strains, locus YNL197C, strain WHI3, hits give low values 1.03 | S. cerevisiae deletion strains, locus YNL209W, strain ssb2, hits give low values 0.986 | S. cerevisiae deletion strains, locus YNL224C, strain SQS1, hits give low values 1.03 | S. cerevisiae deletion strains, locus YNL233W, strain BNI4, hits give low values 1.02 | S. cerevisiae deletion strains, locus YNL248C, strain rpa49, hits give low values 0.953 | S. cerevisiae deletion strains, locus YNL250W, strain rad50, hits give low values 0.963 | S. cerevisiae deletion strains, locus YNL271C, strain bni1, hits give low values 0.982 | S. cerevisiae deletion strains, locus YNL298W, strain CLA4, hits give low values 0.954 | S. cerevisiae deletion strains, locus YNL307C, strain MCK1, hits give low values 0.987 | S. cerevisiae deletion strains, locus YNL322C, strain KRE1 (second series), hits give low values 1.03 | S. cerevisiae deletion strains, locus YNL322C, strain KRE1, hits give low values 0.993 and 0.907 | S. cerevisiae deletion strains, locus YNR049C, strain mso1, hits give low values 1.02 | S. cerevisiae deletion strains, locus YNR052C, strain pop2, hits give low values 0.962 | S. cerevisiae deletion strains, locus YOL006C, strain TOP1, hits give low values 0.611 | S. cerevisiae deletion strains, locus YOL012C, strain htz1 1.01 | S. cerevisiae deletion strains, locus YOL147C, strain pex11, hits give low values 0.991 | S. cerevisiae deletion strains, locus YOR001W, strain rrp6, hits give low values 0.938 | S. cerevisiae deletion strains, locus YOR061W, strain CKA2, hits give low values 0.967 | S. cerevisiae deletion strains, locus YOR069W, strain VPS5, hits give low values 0.987 | S. cerevisiae deletion strains, locus YOR070C, strain gyp1, hits give low values 1.01 | S. cerevisiae deletion strains, locus YOR080W, strain dia2, hits give low values 1.03 | S. cerevisiae deletion strains, locus YOR083W, strain WHI5 (second series), hits give low values 0.946 | S. cerevisiae deletion strains, locus YOR083W, strain WHI5, hits give low values 0.954 | S. cerevisiae deletion strains, locus YOR136W, strain idh2, hits give low values 0.972 | S. cerevisiae deletion strains, locus YOR144C, strain elg1, hits give low values 0.974 | S. cerevisiae deletion strains, locus YOR184W, strain ser1, hits give low values 0.96 | S. cerevisiae deletion strains, locus YOR231W, strain MKK1, hits give low values 0.978 | S. cerevisiae deletion strains, locus YOR265W, strain rbl2, hits give low values 1.01 | S. cerevisiae deletion strains, locus YOR290C, strain snf2, hits give low values 0.989 | S. cerevisiae deletion strains, locus YOR316C, strain cot1, hits give low values 0.965 | S. cerevisiae deletion strains, locus YPL051W, strain arl3, hits give low values 0.966 | S. cerevisiae deletion strains, locus YPL055C, strain LGE1, hits give low values 0.968 and 0.953 | S. cerevisiae deletion strains, locus YPL078C, strain atp4, hits give low values 0.992 | S. cerevisiae deletion strains, locus YPL106C, strain sse1, hits give low values 0.911 | S. cerevisiae deletion strains, locus YPL240C, strain hsp82, hits give low values 1.03 | S. cerevisiae deletion strains, locus YPL241C, strain CIN2, hits give low values 0.996 and 0.976 | S. cerevisiae deletion strains, locus YPL256C, strain CLN2, hits give low values 0.988 | S. cerevisiae deletion strains, locus YPR119W, strain clb2, hits give low values 0.982 | S. cerevisiae deletion strains, locus YPR141C, strain kar3, hits give low values 0.926 | S. cerevisiae deletion strains, locus YPR163C, strain tif3, hits give low values 0.979 | S. cerevisiae deletion strains, locus YPR167C, strain met16, hits give low values 0.981 | S. cerevisiae deletion strains, strain wtn01, hits give low values 0.981 | S. cerevisiae strains, strain wild type, hits give low values 0.979
